Bioassay records as filed in PubChem BioAssay.
Pf Dd2 growth – Plasmodium falciparum Dd2 growth inhibition; P. falciparum Dd2 growth, SYBR Green, 72 h; Potency, µM (top dose mostly 28.9 µM), inactives show top-dose activity, negative = inhibition, actives largely listed as inhibitors; actives 4.3% (n = 120,000); active means well fitted inhibition curve with a large enough effect;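 further: plate controls were DMSO vehicle for no effect and reference drug for full effect; nearly all actives have a fitted effect of over 65% in size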
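Infected erythrocytes (Dd2, 0.3% parasitemia, 2.5% hematocrit final) are added to compound in RPMI-1640/Albumax II medium, grown 72 h at 37C in low oxygen, then lysed with saponin/Triton-X containing SYBR Green and read by fluorescence.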
Active calls of the source: *; [ ] = remark or other dose. This is one part of a sample in which hits are shown more often than they occur. Potency means the concentration at half of the fitted maximal effect.

O=C(COc1ccc(F)cc1)N1CC(Oc2cccc(-c3nc(-c4ccccc4)no3)c2)C1 was read as Pf Dd2 growth 2.24µM*.
`O=C(O)CSCC(=O)N1CCN2C(=O)c3cc(-c4ccc(Cl)cc4)ccc3NC(=O)[C@@H]2C1` gave Pf Dd2 growth inactive.
CC(C)NC(=O)NCC1CCCN(Cc2ccc3c(c2)OCCO3)C1 (configuration not stated) was read as Pf Dd2 growth -10.0%.
`COc1cccc(CN2CCc3c(cc(C(=O)Nc4cc(OC)cc(OC)c4)n3C)C2)c1` gave Pf Dd2 growth 8.91µM*.
`CCOc1ccc(Nc2c3c(nc4nncn24)CCC3)cc1` gave Pf Dd2 growth -6.8%.
Screening Cn1cc(CN2CCCC23CCN(c2ccnc4c(C(F)(F)F)cccc24)CC3)cn1 returned Pf Dd2 growth inactive.
Screening COc1cccc(Nc2ncc3c(n2)C(C)(C(=O)NC2CCN(C)CC2)CC3)c1 (configuration not stated) returned Pf Dd2 growth inactive.
For CC(=O)N1CCN(C(=O)c2c[nH]c3ncccc23)CC1 the results were Pf Dd2 growth 2.0%[44.1 µM].
Screening COC(=O)c1ccc2nc(CO[C@H]3CN(Cc4ccc(C(F)(F)F)cc4)C[C@H]3F)[nH]c2c1 returned Pf Dd2 growth -9.5%.
`CCN(C(=O)Cc1nc(-c2ccc(OC)cc2)no1)c1cccc(Cl)c1` gave Pf Dd2 growth -29.2%.
COCc1noc([C@@H]2CN(Cc3ccc4c(c3)CCO4)C[C@H]2COC)n1 was read as Pf Dd2 growth -23.7%.
`CCn1nccc1C(=O)N1CCCC2(C1)Nc1cccnc1NC2=NCc1ccccc1` (configuration not stated) gave Pf Dd2 growth inactive[5.79 µM].
CCOc1ccc(CN2C[C@@H](COC)[C@H](C(=O)N(C)C)C2)cc1OC was read as Pf Dd2 growth -12.3%.
`COc1ccc(-c2nnc3n2CCN([S+](=O)([O-])c2cccs2)C3)cc1` gave Pf Dd2 growth -25.5%.
`CC(Oc1ccccc1)C(=O)N1CCC(c2nn(C)c3c2COCC3)CC1` (configuration not stated) gave Pf Dd2 growth 57.5%[5.79 µM].
COC(=O)C1=CN(CC(=O)N2CCN(c3ccc(F)cc3)CC2)S(=O)(=O)N=C1C was read as Pf Dd2 growth 49.4%.
For CC1=C[C@@H](CNC(=O)CN(C)C)[C@H](C(C)C)C[C@H]1Cc1nc2ccccc2[nH]1 the results were Pf Dd2 growth inactive.
CCN1CC(C(=O)NCCc2nc(C(C)C)no2)CCC1=O (configuration not stated) was read as Pf Dd2 growth 2.3%.
For CCOC(=O)c1c(C)oc2nc(C)nc(N(C)Cc3ccccc3)c12 the results were Pf Dd2 growth 12.6µM*.
`CCN(CC)CCCNC(=O)c1ccc2c(c1)N(Cc1c(F)cccc1Cl)C(=O)c1ccccc1S2` gave Pf Dd2 growth 0.447µM*.
O=C(NC1CCCC1)c1cccc2c1CCN2S(=O)(=O)c1ccccc1 was read as Pf Dd2 growth inactive.
Screening CCOc1ccccc1C(=O)Nc1cccc(-c2nnc3n2CCCC3)c1 returned Pf Dd2 growth 5.01µM*.
For CCOc1ccc(CNC(=O)c2ccc(NC(=O)N3CCCCc4ccccc43)cc2)cc1 the results were Pf Dd2 growth 9.2%.
`CC(C)NC(=O)c1ccc2c(c1)N(Cc1cccc(Cl)c1)C(=O)c1ccccc1S2=O` (configuration not stated) gave Pf Dd2 growth 23.2%.
For Cc1ccc(NC(=O)N2C[C@@H](F)C[C@H]2C(=O)N2CCc3ccccc3C2)c(C)c1 the results were Pf Dd2 growth -21.7%.
Screening Cc1cc(Cn2cc3c4c(cccc42)[C@H](CC(C)C)N[C@H](C(=O)NCc2cncn2C)C3)no1 returned Pf Dd2 growth 11.2µM*.
Screening CCOC(=O)c1cc(-c2ccccc2)n(CC(=O)NCc2ccccc2)c1C returned Pf Dd2 growth 12.2%.
For COc1ccc(CNC(=O)C2CCN(C(=O)c3cnn(-c4ccccc4)c3-n3cccc3)CC2)cc1 the results were Pf Dd2 growth inactive.
CCOc1ccc(CCNC(=O)c2ccc(-n3c(C)cc4c3CCC(C)C4)cc2)cc1OCC (configuration not stated) was read as Pf Dd2 growth 8.91µM*.
CN1CCN(C(=O)c2cnn(-c3ccc(F)cc3F)c2C2CCN(C(=O)OC(C)(C)C)CC2)CC1 was read as Pf Dd2 growth 16.1%.
For COCCn1cnc2ccc(-c3ccc(F)cc3)nc2c1=O the results were Pf Dd2 growth -13.4%[44.1 µM].
`COCCOCc1nc(C2CCN(C(=O)NCc3ccc(C)cc3)CC2)no1` gave Pf Dd2 growth -25.5%.
Screening Cc1cccc(CN2C(=O)N(c3ccc(C(C)C)cc3)S(=O)(=O)c3ccccc32)c1 returned Pf Dd2 growth 14.3%.
For Cc1ncc2n1C(=O)N(C1CCN(C(=O)c3ccc(F)cc3)CC1)C2 the results were Pf Dd2 growth -7.2%.
For COc1ccc(CNc2ncnc3c2CN(c2ccc(C)cc2)C(=O)N(C)C3)cc1OC the results were Pf Dd2 growth inactive.
For CCc1cccc(NC(=O)CN2CCCN(Cc3cccc(C)c3)S2(=O)=O)c1 the results were Pf Dd2 growth 28.2%.
Cc1ccc(Cn2c(=O)c3cccnc3n(Cc3ccc(F)cc3)c2=O)cc1 was read as Pf Dd2 growth 31.0%.
`COc1ccccc1N1CCN([C@@H]2[C@H](O)[C@H](CO)O[C@@H]2CNC(=O)c2cccs2)CC1` gave Pf Dd2 growth -7.5%.
Screening COc1ccc(-c2nc3cc(C)ccc3cc2CN2CCN(C)C(=O)C2)cc1OC returned Pf Dd2 growth 7.94µM*.
`CC(C)c1noc(-c2cccn3c(CNC(=O)Cc4ccc(F)cc4)nnc23)n1` gave Pf Dd2 growth inactive.
COc1cccc(CC(=O)NCc2nnc3ccc(-c4ccc(C)c(C)c4)nn23)c1 was read as Pf Dd2 growth inactive.
For CCOc1ccccc1N(C)C(=O)c1cc(S(=O)(=O)NCc2ccc(C)cc2)ccc1F the results were Pf Dd2 growth 7.4%.
`CCOc1ccc(-c2ccc(NS(=O)(=O)c3cc(C)ccc3OC)cc2)nn1` gave Pf Dd2 growth 10µM*.
`CC(C)n1cc2cc(C(=O)N3CCCCC3)sc2c1` gave Pf Dd2 growth -20.4%.
O=C(Cn1ncc2c3ccccc3n(Cc3ccccc3F)c2c1=O)NCCc1ccc(Cl)cc1 was read as Pf Dd2 growth 22.6%.
For CCOc1ccc(-n2c(SCC(=O)c3ccccc3)nc3c([nH]c4ccccc43)c2=O)cc1 the results were Pf Dd2 growth -2.4%.
For CCOc1ccccc1CNC(=O)CN1C(=O)c2cccnc2Oc2ccc(C)cc21 the results were Pf Dd2 growth -17.2%.
For COCC1CCN(Cc2cc3ccc(OC)cc3nc2-c2cccc(C)c2)C1 (configuration not stated) the results were Pf Dd2 growth 11.2µM*.
CC(C)c1ccc(CC(=O)N2CCCc3ncc(C(=O)Nc4ccccn4)cc32)cc1 was read as Pf Dd2 growth 7.94µM*.
For CCCN1CCCC12Cc1ccccc1CN(C(=O)CCCC(=O)O)C2 (configuration not stated) the results were Pf Dd2 growth -20.1%.
CS(=O)(=O)N1CCc2nc(-c3ccc(Cl)cc3)[nH]c2C1 was read as Pf Dd2 growth 0.2%.
`COCCCn1c(C)cnc1CC1CCN(C(=O)c2ccc(OC)cc2OC)CC1` gave Pf Dd2 growth -14.1%.
For CCc1nc2c(c(-c3ccc(O)cc3)n1)CCN(C(=O)c1ccc(OC)cc1)CC2 the results were Pf Dd2 growth inactive.
`CCn1ccc2oc(C)c(C(=O)N3CCN(c4ccc(F)cc4)CC3)c2c1=O` gave Pf Dd2 growth inactive.
Screening Cc1ccc(C(C)(C)C)c(OCC(=O)NCCc2nc3ccccc3[nH]2)c1 returned Pf Dd2 growth 4.3%.
Screening COc1ccc(CNS(=O)(=O)c2cc3c(cc2Cl)N(C(C)=O)CCO3)cc1 returned Pf Dd2 growth -15.8%.
